According to PubChem BioAssay:
Calls of active or inactive are those of the source.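 The calls were made as follows: active = inhibition of the reporter signal at or above 50%; inactive = inhibition below 50%.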

Assay: inhibitors of poly I:C-induced TLR3 signaling, primary screen, cell-based, poly I:C stimulus, luciferase, 10K MLSCN set (AID 602277)
Conditions: HEK293-TLR3 RL24 IRF3 luciferase reporter, at 10 µM, active compounds read high

Row | SMILES | inhibition
1 | Cc1nc2c(-c3ccc(F)cc3)c(C)nn2c(C)c1CCC(=O)NC(C)CCc1ccco1 (stereo not given) | 26.9% (inactive)
2 | CCOC(=O)N1CCC(NC(=O)CSCc2nc(-c3cccc(OC)c3)oc2C)CC1 | -6.15% (inactive)
3 | Cn1c(=O)[nH]c(=O)c2c1nc(NC1CCCCC1)n2CC(=O)NC1CCCCC1 | 21.1% (inactive)
4 | O=S(=O)(Nc1ccc(Cc2ccncc2)cc1)N1CCCC1 | 2.2% (inactive)
5 | CCOc1ccc2nc(NC(=O)CSc3nnnn3C3CCCCC3)sc2c1 | -46.7% (inactive)
6 | COc1ccccc1OCCCCNCCO | 25.1% (inactive)
7 | Cc1cccc(-n2ncc3c(NCCCO)ncnc32)c1 | -193% (inactive)
8 | COc1cc(NC(=O)Nc2cccc(Cl)c2)c(OC)cc1NC(=O)CN1CCCCC1 | -1.73% (inactive)
9 | CCOC(=O)N1CCN(C(=O)c2n[nH]c(=O)c3ccccc23)CC1 | -3.48% (inactive)
10 | C=CCN1C(=O)C2(C(C#N)=C(N)Oc3n[nH]c(CCC)c32)c2ccccc21 (stereo not given) | 16.8% (inactive)
11 | CCOc1ccc2[nH]c(=O)c(C(c3nnnn3CC3CCCO3)N3CCc4ccccc4C3)cc2c1 (stereo not given) | 31.2% (inactive)
12 | Cn1c(Cc2ccccc2)nnc1SCC(=O)N1CCOCC1 | 13.5% (inactive)
13 | CC1=C(C(=O)OC2CCCCC2)C(c2ccc(C)o2)C2=C(CC(C)(C)CC2=O)N1 (stereo not given) | 29.1% (inactive)
14 | O=S(=O)(NC1CCCCC1NS(=O)(=O)c1ccc(F)cc1)c1ccc(F)cc1 (stereo not given) | 26.6% (inactive)
15 | CCOC(=O)c1ccc(NC(=O)Cn2cc3c(n2)CCC(C)C3)cc1 (stereo not given) | 23.6% (inactive)
